Holding throughout (assay): NCI-60 one-dose screen, 48 h (100 = growth as untreated, 0 = no growth, -100 = all killed)
Common to all, as to details: 10 µM unless noted

Test [1] relates to DU-145 prostate.
For test [2], the system named is MALME-3M melanoma.
Test [3] deals with MDA-MB-231 breast.
Test [4] concerns RXF 393 renal.
Test [5] concerns SF-268 CNS.
The subject of test [6] is SF-295 CNS.
The test system of test [7] is SF-539 CNS.
Test [8] deals with UACC-257 melanoma.
The subject of test [9] is M14 melanoma.

The values below come from PubChem BioAssay (NCI).

About 83,000 compounds went through this panel and 20% of them were active in at least one assay; those are over-represented in the sample as a whole.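 In brief: 96-well plates, 48 h treatment, single concentration, percent growth endpoint.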 A number with no mark means an inactive call. The source made the active and inactive calls. How the source made its calls: active means growth percent below 10; inactive means the rest.

As for `NCCN1CCN(c2nccc(-c3ccc4ccccc4c3)n2)CC1`, the growth in test [1] is 84.6%; in [2], 60.3%; in test [3], 23.8%; in test [4], 43.1%; in test [5] it was 63.8%; in test [6] it was 90.1%. Moreover, the growth in test [7] is -4.96% (active); in test [8] it was 68.4%; in test [9], -66.8% (active).

Regarding `CC1=N/C(=C\c2cccc(Br)c2)C(=O)O1`, the growth in test [1] is 109%; in test [2], 98.8%; in test [3], 105%; in test [4], 112%; in test [5], 98.6%; in test [6], 108%. Moreover, the growth in test [7] was 115%; in [8], 80.6%; in [9] it was 104%.

Turning to `COc1c2ccccc2c(OC)c2[nH]c(=O)ccc12`, the growth in test [1] is -95.1% (active); in [2] it was -63.2% (active); in test [3], 69.4%; in [4] it was 91.3%; in test [5] it was 64.4%; in test [6], -21.4% (active). For the same compound, the growth in test [8] was 40.8%; in test [9], -46.1% (active).

For `CC(=O)/C(=C/c1cccc(Cl)c1)C(=O)c1ccccc1`, the growth in [1] is 92.2%; in test [2], 85.5%; in test [3], 84.8%; in test [4] it was 93.1%; in [5], 79.2%; in test [6] it was 96.1%. Also, the growth is 105% in test [7], 72.3% in test [8] and 73.1% in test [9].

For the compound `CN(C)C(=O)c1cc2cnc(Nc3ccc(-c4csc5c(=O)cc(N6CCNCC6)oc45)cc3)nc2n1C1CCCC1`, the growth in test [1] is 29.9%; in [2] it was 60.2%; in test [3] it was 9.91% (active); in test [4] it was -78.6% (active); in test [5], 19.2%; in test [6], 15.2%. In addition, the growth in test [7] is -33% (active); in test [8], 64.4%; in test [9], 27.1%.

As for `CCOC(=O)C(=Cc1ccccc1F)C(=O)OCC`, the growth in test [1] was 71.1%; in test [2] it was 94.2%; in [3], 93.3%; in test [4], 102%; in test [5], 89.9%; in test [6], 111%. Besides, the results for the growth in test [7], in [8] and in [9] were 98%, 83.2% and 85.8%, respectively.

For the compound `CN1C2CCC1/C(=C\c1ccc(Cl)cc1)C1=C2[C@@H](c2ccc(Cl)cc2)C(C#N)=C(N)O1` (stereo partly drawn), the growth in [1] is 94.5%; in test [2] it was 88%; in test [3], 104%; in [4], 68.8%; in test [5], 85%; in test [6] it was 97.8%. For the same compound, the growth in test [7] is 94.2%; in test [8], 85.9%; in test [9], 95.2%.

Regarding `O=C1C=CC(=O)c2c1nc1n2CCCC1`, the growth is 63.2% in test [1]; -71.2% (active) in test [2]; 89.9% in test [3]; 96.5% in test [4]; 83.5% in [5]; 95.8% in test [6]. The growth in test [7] was 74.9%; in [8] it was 84.8%; in [9], 29.9%.

For the compound `COc1ccc2[nH]c(=O)c(/C=C/C(=O)c3ccc(Nc4nccc(-c5ccc6ccccc6c5)n4)cc3)cc2c1`, the growth in [1] was 99.9%; in [2] it was 101%; in [3], 96.2%; in test [4] it was 102%; in test [5], 94.9%; in test [6], 101%. Moreover, the results for the growth in test [7], in test [8] and in test [9] were 101%, 95.2% and 101%, respectively.

As for `Nc1ccc(Nc2nccc(-c3ccc4ccccc4c3)n2)cc1`, the growth was 67.4% in test [1]; 59.5% in test [2]; 46.8% in [3]; 50.3% in test [4]; 49.9% in [5]; 64.8% in test [6]. Moreover, the growth in [7] is 55.4%; in test [8] it was 58.6%; in test [9], 26.8%.

With `O=C(CO[N+](=O)[O-])Nc1ccc(C(=O)/C=C/c2ccc(Cl)cc2)cc1`, the growth in test [1] is 79.9%; in test [2] it was 79.1%; in test [3], 55%; in test [4], 72.5%; in [5] it was 44.9%; in test [6] it was 105%. The growth is 61.2% in [8] and 3.46% (active) in test [9].

For `CC[C@H](Nc1nc(N)nc(C)c1C#N)c1nc2cccc(NCc3ccc(C(=O)NO)cc3)c2c(=O)n1-c1ccccc1`, the growth was 17.2% in [1]; 21.5% in test [2]; 7.58% (active) in test [3]; -21.7% (active) in [4]; 9.63% (active) in test [5]; -3.97% (active) in [6]. The growth is -18.8% (active) in [7], 0.817% (active) in test [8] and 0.234% (active) in test [9].

Take `C[C@@H]1CC[C@@H]2[C@@H]1[C@H](OC(=O)/C=C/c1ccccc1)[C@]1(c3ccccc3)C[C@@H](OC(=O)CO)[C@@]2(C)O1`: the growth is 102% in test [1]; 108% in test [2]; 97.2% in [3]; 60.6% in test [4]; 52.5% in [5]; 96.4% in test [6]. The growth in test [7] was 102%; in test [8] it was 86%; in [9] it was 105%.

Regarding `CSc1nc(NCCCNc2ccnc3cc(Cl)ccc23)cc(-c2ccccc2)n1`, the growth was 81.3% in test [1]; 56.9% in test [2]; 45.4% in test [3]; 60.9% in [4]; 67.9% in [5]; 56.9% in test [6]. Further, the results for the growth in test [8] and in [9] were 68.1% and -42.5% (active), respectively.
